# Screening results deposited in PubChem by National Center for Advancing Translational Sciences (NCATS).
# Many of the other results were omitted from the sample, so hits are more common in it than they were.
# Integrin act MD: qHTS for Activators of Integrin-Mediated Alleviation for Muscular Dystrophy | Potency, µM (highest dose often 38.3 µM), for the others: top-dose activation, most hits filed as activators | 350,000 compounds, 0.064% hits | alpha7betagal myoblasts, beta-gal FDG fluorescence, 48 h;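 further: 100% = response of the positive control SU9516; nearly all actives have a fitted effect of over 60% in size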
#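 Alpha7betagal+/- myoblasts (passage 13) were plated 16-24 hr, then exposed to compounds (1:260 dilution of DMSO stock) for 48 hours at 37C. After MPER lysis, β-galactosidase reporter activity was read as FDG fluorescence (ex 480/em 540) after 30 minutes.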
# USP2a block: qHTS Assay for Inhibitors of Ubiquitin-specific Protease USP2a Using CHOP2 as the Reporter. Potency, µM (series often up to 38.3 µM), for the others: top-dose activity change, negative = inhibition, most hits filed as inhibitors. Ubiquitin carboxyl-terminal hydrolase 2 (Homo sapiens), O75604. USP2 core, Ub-CHOP2 coupled fluorogenic reporter, 485/531. 330,000 compounds, 0.01% hits;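 further: plate controls were DMSO wells for no effect and full inhibition by NEM control for full effect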
#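 Cell-free coupled assay: 10nM USP2 core preincubated 30min RT with compound in Tris-HCl pH 8.0/CaCl2/CHAPS buffer, then 25nM Ub-CHOP2 and 25nM reporter substrate; fluorescence (Ex 485/Em 531) read after 60min RT, normalized to NEM inhibition, concentration-response curves fitted.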
# Mm-Cpn inhibitor: Inhibitors of TCP-1 ring complex (TRiC) of Methanococcus maripaludis (MmCpn): qHTS | 330,000 compounds, 0.031% hits | Chaperonin Mm-Cpn (Methanococcus maripaludis) | Potency, µM (doses to about 76.9 µM), for the others: at the highest dose activity, negative = inhibition, most hits filed as inhibitors | purified Mm-Cpn ATPase, ADP Transcreener TR-FRET; further: on the % scale 0 is the no-effect control and ±100 the full control effect; nearly all actives have a fitted effect of over 80% in size
#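 Reaction buffer contained 30 mM Tris pH 7.4, 100 mM KCl, 5 mM MgCl2 and 1 mM DTT. Mm-CPN (25 nM final) hydrolysed 10 uM ATP over 30 min at 37°C; ADP was read by HTRF.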
# p53 reactivator: qHTS assay for re-activators of p53 using a Luc reporter; H1299 p53-A138V BP100-luciferase reporter, luminescence, 24 h; Potency, µM (doses to about 92.2 µM), inactives show at the highest dose activity change, positive = activation, most hits filed as activators; 320,000 compounds, 0.063% hits; further: % of control where 0% means no effect; nearly all actives have a fitted effect of over 45% in size
#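 H1299 (p53-null), stable ts p53-A138V + BP100-Luc; 1000 cells/well, Opti-MEM/10% FBS; cpd 4 pt, 1:5; 24 h, 37 deg C, 5% CO2; detection reagent 10 min RT; luminescence.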
# Eya2 inh: qHTS Assay for Inhibitors of the Phosphatase Activity of Eya2; Protein phosphatase EYA2 (Homo sapiens), O00167; 330,000 compounds, 0.006% hits; recombinant Eya2, OMFP fluorescence dephosphorylation (OMFP is methylfluorescein phosphate); Potency, µM (titrated, usually from 76.9 µM), for the others: at the top dose activity, negative = inhibition, most hits filed as inhibitors; further: on the % scale 0 is the no-effect control and ±100 the full control effect
# Target sequence (O00167 whole entry, looked up): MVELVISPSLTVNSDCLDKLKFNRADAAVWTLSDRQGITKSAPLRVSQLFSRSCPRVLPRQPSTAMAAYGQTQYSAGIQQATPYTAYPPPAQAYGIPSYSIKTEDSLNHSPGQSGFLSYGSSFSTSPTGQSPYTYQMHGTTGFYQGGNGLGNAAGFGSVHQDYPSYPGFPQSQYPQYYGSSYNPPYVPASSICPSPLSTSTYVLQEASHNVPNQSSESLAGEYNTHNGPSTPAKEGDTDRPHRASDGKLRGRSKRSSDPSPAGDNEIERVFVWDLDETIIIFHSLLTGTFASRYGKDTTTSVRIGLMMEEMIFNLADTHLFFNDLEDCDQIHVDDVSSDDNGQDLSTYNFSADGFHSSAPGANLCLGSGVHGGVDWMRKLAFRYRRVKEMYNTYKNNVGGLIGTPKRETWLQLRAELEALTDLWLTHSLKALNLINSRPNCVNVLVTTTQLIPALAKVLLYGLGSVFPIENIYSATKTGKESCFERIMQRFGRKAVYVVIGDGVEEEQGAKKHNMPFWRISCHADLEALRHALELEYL
#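 Eya2 (0.2 uM) preincubated 10 min at ambient with compound, then OMFP substrate added at 50 uM; 10 min reaction in 50 mM HEPES pH 7.5, 50 mM NaCl, 5 uM MgCl2, 0.05% BSA, 1 mM DTT. Fluorescence read at Ex 485/Em 525 nm.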
# ClpP mod: qHTS Assay for Activators of ClpP | ATP-dependent Clp protease proteolytic subunit (Bacillus subtilis (strain 168)), P80244 | purified B. subtilis ClpP, FRET peptide cleavage, 20 min | Potency, µM (series often up to 57.5 µM), for inactives: at the highest dose activity change, negative = active | 340,000 compounds, 1.9% hits | AID 651965, 2013; active means well fitted falling curve with a large enough effect; inconclusive means small, poorly fitted or top-dose-only effect; inactive means no such curve, though single readings can be large or run the other way; further: the source files actives as falling curves though it sought activators and does not explain the sign; nearly all actives have a fitted effect of over 65% in size
# Target sequence (P80244 whole entry, looked up): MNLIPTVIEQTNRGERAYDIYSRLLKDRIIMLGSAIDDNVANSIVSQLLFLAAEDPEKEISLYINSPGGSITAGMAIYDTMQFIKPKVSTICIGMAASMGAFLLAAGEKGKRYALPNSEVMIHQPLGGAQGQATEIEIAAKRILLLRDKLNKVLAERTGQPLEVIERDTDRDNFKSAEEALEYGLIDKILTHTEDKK
#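 ClpP 10 microg/mL final, pH 8 Tris/KCl buffer with BSA, glycerol, Tween-20; compound pinned in; FRET-FV substrate; RT 20 min; Ex320/Em430; ΔFRET vs ADEP 5.8 microM, DMSO, no enzyme.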
# ClpP validation: qHTS Assay for Activators of ClpP: Hit Validation of Inhibitors | shares compounds with ClpP mod | purified B. subtilis ClpP, FRET-FV substrate cleavage, 20 min | Potency, µM (doses to about 57.5 µM), for inactives: at the top dose activity change, negative = inhibition, usual class: inhibitors | 470 compounds, 40% hits | AID 743245, 2014; further: on the % scale 0 is the no-effect control and ±100 the full control effect; nearly all actives have a fitted effect of over 70% in size
# Active calls of the source: *; ? = inconclusive; · = no result shown; [ ] = another dose, or the depositor's remark. Unless noted, the call rests on the fitted dose curve; in most records, active means well fitted curve in the direction sought with a large enough effect; inconclusive means small, poorly fitted or top-dose-only effect, or another doubt; inactive means no such curve, though single readings can be large; an effect the other way counts as inactive or inconclusive. Potency means the concentration at half of the fitted maximal effect.
SMILES,Integrin act MD,USP2a block,Mm-Cpn inhibitor,p53 reactivator,Eya2 inh,ClpP mod,ClpP validation
CCNc1nc(NCC)n2c(SCC(=O)Nc3ccc(OC)c(OC)c3)nnc2n1,-1.1%,-7.7%,-8.4%,5.3%,2.0%,46.2%,0.1%
O=C(CCC(=O)N1CCN(C2CCCC2)CC1)Nc1nnc(C(F)(F)F)s1,20.9%,1.1%,2.1%,0.1%,-8.5%,-0.2%,·
Cc1cc([N+](C)(C)C)cc(C)c1/C=C/c1ccnc2ccccc12,·,·,·,·,·,-0.8%,·
Cc1ccc2[nH]c3c(=O)n(CCN4CCNCC4)cnc3c2c1,16.8%,1.5%,1.6%,0.6%,-4.2%,8.91µM*,21.7µM*
CCC(=O)Nc1cc2nn(-c3ccc(OC)cc3)nc2cc1C,?,3.0%,-5.1%,?,-11.5%,2.82µM*,19.3µM*
CCOc1ccc(NC(=O)c2c(NC(=O)Cc3ccccc3)sc3c2CCCC3)cc1,·,·,·,·,·,-27.6%,·
CC(C)c1nc2oc3c(NCC4CCCO4)ncnc3c2c2c1COC(C)(C)C2 (centres undefined),-5.2%,2.7%,0.1%,17.1%,-1.0%,7.08µM*,21.7µM*
CCC(=O)n1nc(-c2ccccc2)nc1NCc1ccccc1,-2.6%[7.66 µM],0.6%,1.2%,?,-8.0%,37.9%,6.2%
c1ccc2oc(-c3ccc(Nc4nc(N5CCCCC5)nc(N5CCOCC5)n4)cc3)nc2c1,·,1.3%,1.1%,7.9%,12.9%,·,·
CCc1ccc(N2C(=O)C(Cl)=C(N3CCCCCC3)C2=O)cc1,41.8%,-0.4%,-1.9%,2.7%,8.2%,1.5%,·
O=S(=O)(Nc1cccc(-c2cn3cccnc3n2)c1)c1ccc(Cl)cc1,17.5%,2.8%,?,-5.0%,-8.5%,7.08µM*,24.3µM*
CCOC(=O)c1cc2n(n1)C(C(F)(F)F)CC(C)N2 (centres undefined),6.1%,7.5%,1.6%,11.9%,15.1%,60.2%,-0.1%
CCOC(=O)C1CCCN(c2ncnc3c2oc2ccccc23)C1 (centres undefined),-17.9%,1.8%,-0.4%,?,0.8%,352.3%,-2.1%
COc1ccc(C(=O)Nc2nnc(-c3cccs3)s2)cc1,-28.5%,-0.1%,-28.2%,31.3%,2.4%,92.7%,17.2µM*
COc1ccc(-c2[nH]c(-c3ccc4c(c3)OCO4)nc2-c2ccccc2)cc1,-66.5%,-3.0%,-1.2%,0.8%,8.2%,2.51µM*,24.3µM*
COc1ccc(NC(=O)Nc2cc3oc4ccccc4c3cc2OC)cc1,32.6%,1.1%,-4.0%,-3.6%,?,-21.6%,·
Cc1ccc(C2Nc3ccccc3-c3nc4ccccc4n32)o1 (centres undefined),2.3%,-0.4%,-3.7%,?,0.7%,0.708µM*,10.9µM*
CCCCC(=O)Nc1cc2nn(-c3ccc(OC)cc3)nc2cc1C,9.1%,3.9%,-2.7%,?,4.2%[15.4 µM],1µM*,24.3µM*
Cc1cc2nc(-c3cc(NC(=O)c4cc5ccccc5o4)ccc3Cl)oc2cc1C,·,·,·,·,·,3.16µM*,19.3µM*
CCC(C)NC(=O)c1cc2cc3ccc(OC)cc3nc2s1 (centres undefined),23.2%,-3.1%,?,13.4%,-22.7%,10µM*,13.7µM*
Cc1ccc(Cn2c(=O)n(Cc3ccccc3)c(=O)c3oc4ccccc4c32)cc1,·,·,·,·,·,-20.3%,·
O=C(Nc1cccc(Cl)c1Cl)c1cc(S(=O)(=O)NCc2ccc3c(c2)OCO3)ccc1F,·,·,·,·,·,56.2%,?
COc1ccccc1NC(=O)Cn1c2ccccc2c2nc3n(c(=O)c21)CCS3,-29.2%,-0.5%,2.6%,2.2%,-2.0%,3.16µM*,?
COc1ccc2c(c1)c1ncn(CCN3CCNCC3)c(=O)c1n2C,-7.2%[7.66 µM],1.5%,-4.1%,-3.0%,10.4%,2.24µM*,19.3µM*
CC(C)c1ccc(Nc2ncnc3c2c(-c2ccccc2)cn3-c2ccccc2)cc1,·,·,·,·,·,2.51µM*,24.3µM*
SMILES,Integrin act MD,USP2a block,Mm-Cpn inhibitor,p53 reactivator,Eya2 inh,ClpP mod,ClpP validation
COc1cc(NC(=O)CN2CCN(S(=O)(=O)c3ccc(C(C)C)cc3)CC2)cc(OC)c1,-15.4%,-10.9%,-0.3%,3.4%,-3.9%,-1.8%,·
CC(Nc1nc(N2CCN(S(C)(=O)=O)CC2)nc2ccccc12)c1ccccc1 (centres undefined),-26.4%,-1.7%,-1.3%,-5.2%,6.3%,3.98µM*,24.3µM*
CN(C)c1ccc(/C=C/c2c3c(nc4ccccc24)CCCC3)cc1,·,·,·,·,·,-1.1%,·
O=C(C[N+]12CN3CN(CN(C3)C1)C2)c1ccc(I)cc1,·,·,·,·,·,-2.6%,·
COc1ccc(NC(=O)C(c2ccc(OC)cc2)n2c(=O)c(-c3cc4ccccc4[nH]3)nc3ccccc32)cc1 (centres undefined),·,·,·,·,·,19.0%,·
CCCOc1ccc(Cn2c(=O)oc3ccc(C)cc32)cc1OC,-20.8%,0.1%,1.2%,-13.8%,-7.2%,240.3%,-0.6%
CCn1c(-c2cccs2)nc2ccccc21,15.1%,-0.5%,-5.6%,1.9%,3.4%,3.16µM*,13.7µM*
Brc1ccc(-c2cn3nc4c(nc3n2)CCCC4)cc1,0.0%,8.2%,-3.4%,?,-17.3%,-14.2%,·
CCNC(=O)CN1C(=O)NC2(CCOc3ccccc32)C1=O (centres undefined),34.6%,-1.6%,-0.2%,7.8%,0.7%,·,·
Cc1ccc(NC(=O)c2ccc(-c3ccccc3)s2)cc1,·,·,·,·,·,46.9%,-8.6%
Cc1nc2ccc(-c3nc4ccccc4o3)cc2[nH]1,12.0%,0.1%,-0.2%,?,-14.3%,3.16µM*,15.3µM*
COc1ccc(C2=NC(C)(C)N(CC(=O)Nc3cccc(C)c3)C2=O)cc1,·,·,·,·,·,-10.8%,·
CCCN1CCN(CCCNC(=O)Cn2nc(C)n3c(cc4c(OC)cccc43)c2=O)CC1,·,·,·,·,·,4.47µM*,3.85µM*
CCc1ccc(OCCCn2c(CCNC(=O)C3CCCCC3)nc3ccccc32)cc1,·,·,·,·,·,-6.9%,·
COc1ccc(Br)cc1CNC(=O)c1cnc2sc(N3CCCCCC3)nn2c1=O,·,·,·,·,·,8.91µM*,-0.1%
